Each structure is given as a SMILES string. Compounds without any hit were thinned out: in the full panel of roughly 83,000, 20% have a hit.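 Percent growth is the endpoint: 0 to 100 indicates growth inhibition (40 means 60% inhibition), 0 means no net growth, and negative values indicate cell death.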 Values without a mark were called inactive. Activity calls are given as the source filed them. How the source made its calls: active means growth percent below 10; inactive means the rest.

Among the test systems are NCI-H23 lung; NCI-H226 lung; NCI-H322M lung; HOP-62 NSCLC; NCI-H460 lung; HOP-92 NSCLC; NCI-H522 lung; A549/ATCC NSCLC; 786-0 renal; COLO 205 colon.
Assay in all cases: NCI-60 one-dose screen, 48 h (100 = growth as untreated, 0 = no growth, -100 = all killed)
Common to all, as to details: 10 µM unless noted

As to `Cc1cc(Nc2ccc(F)cc2)nc(N2CCN(c3ccnc4cc(Cl)ccc34)CC2)n1`, the growth is 28.9% in the test on NCI-H23 lung; 57.5% in the test with NCI-H226 lung; 46.8% with NCI-H322M lung; 59.8% in the test with HOP-62 NSCLC; 11.6% in the test with NCI-H460 lung; -7.85% (active) in the test on HOP-92 NSCLC. Also, the growth in the test on NCI-H522 lung was 17.4%; in the test on A549/ATCC NSCLC it was 29.8%; with 786-0 renal, 23.5%; in the test on COLO 205 colon it was -68% (active).

On to `CN1CCN(c2ccc3nc(-c4[nH]ncc4Nc4ncnc5c4OCCCN5)[nH]c3c2)CC1`, for which the growth in the test with NCI-H23 lung was -53.9% (active); in the test on NCI-H226 lung, -76.4% (active); with NCI-H322M lung it was -67.3% (active); with HOP-62 NSCLC, -48.4% (active); in the test with NCI-H460 lung it was -69.8% (active); in the test on HOP-92 NSCLC it was -29.3% (active). The growth was -26.2% (active) in the test with NCI-H522 lung, -63% (active) in the test on A549/ATCC NSCLC, -59.3% (active) in the test with 786-0 renal and -72.5% (active) with COLO 205 colon.

As for `N=C(N)N=Nc1ccc(O)cc1`, the growth with NCI-H23 lung is 68% [100 µM]; in the test with NCI-H226 lung, 73.5% [100 µM]; in the test on NCI-H322M lung, 80.2% [100 µM]; with HOP-62 NSCLC, 76.9% [100 µM]; in the test with NCI-H460 lung, 84.1% [100 µM]; in the test on HOP-92 NSCLC, 84% [100 µM]. Further, the growth in the test with NCI-H522 lung was 37.7% [100 µM]; with A549/ATCC NSCLC it was 93.3% [100 µM]; with 786-0 renal, 28.9% [100 µM]; in the test with COLO 205 colon it was 57.2% [100 µM].

With `NCCn1cc(-c2nc(-c3c[nH]c4ncccc34)cs2)c2cc(F)ccc21`, the growth in the test with NCI-H23 lung was 76.7%; in the test on NCI-H226 lung, 74.5%; in the test on NCI-H322M lung, 76.9%; in the test on HOP-62 NSCLC it was 73.6%; with NCI-H460 lung it was 51.3%; in the test with HOP-92 NSCLC it was 49.1%. Further, the growth in the test on NCI-H522 lung is 90.7%; in the test on A549/ATCC NSCLC it was 61.7%; with 786-0 renal it was 87.5%; with COLO 205 colon it was 49.2%.

Regarding `C=C1C(=O)O[C@H]2[C@H]1CC/C(Cn1cc(-c3ccc(OC)cc3)nn1)=C\CC[C@@]1(C)O[C@@H]21`, the growth in the test on NCI-H23 lung is 4.37% (active); in the test with NCI-H226 lung it was -44.1% (active); in the test on NCI-H322M lung, 88.7%; in the test on HOP-62 NSCLC it was 49.7%; in the test with NCI-H460 lung it was 87.6%; in the test with HOP-92 NSCLC, -60.1% (active). In addition, the growth is -78.7% (active) in the test with NCI-H522 lung, 57.3% in the test on A549/ATCC NSCLC, -83.2% (active) in the test on 786-0 renal and -86% (active) in the test on COLO 205 colon.

For `CNC(=O)c1cc(Oc2ccc3nc(NC(=O)Nc4ccc(Cl)cc4)sc3c2)ccn1`, the growth in the test on NCI-H23 lung was 69%; in the test with NCI-H226 lung, 67.9%; with NCI-H322M lung, 66.8%; with HOP-62 NSCLC it was 6.54% (active); in the test with NCI-H460 lung, 64.4%; in the test with HOP-92 NSCLC, 63.3%. Further, the growth in the test on NCI-H522 lung was 78%; in the test with A549/ATCC NSCLC it was 44.1%; in the test with 786-0 renal, 75.3%; in the test on COLO 205 colon, 79.4%.

Regarding `CCCCC/C(=C\c1ccccc1)C1OC(C)C(C)O1` (stereo not given), the growth in the test on NCI-H23 lung was 90.2%; with NCI-H226 lung, 83.4%; in the test on NCI-H322M lung, 112%; in the test with HOP-62 NSCLC, 93.5%; in the test with NCI-H460 lung, 107%; with HOP-92 NSCLC, 95%. Further, the growth with NCI-H522 lung is 68.5%; with A549/ATCC NSCLC, 68.5%; with 786-0 renal, 91.2%; in the test on COLO 205 colon it was 106%.

On to `Cc1ccncc1C(=O)O`, for which the growth was 92.7% with NCI-H23 lung; 101% with NCI-H226 lung; 101% in the test with NCI-H322M lung; 113% in the test with HOP-62 NSCLC; 99.6% in the test with NCI-H460 lung; 88.4% with HOP-92 NSCLC. Further, the growth is 128% with NCI-H522 lung, 90.1% in the test with A549/ATCC NSCLC, 103% with 786-0 renal and 128% in the test on COLO 205 colon.

In the case of `CC(C)(C)c1cc(-n2c(-c3ccc(Cl)cc3)nc3cc(C(=O)Nc4ccc(Cl)cc4)ccc32)n[nH]1`, the growth with NCI-H23 lung is 32.8%; in the test with NCI-H226 lung, 73.9%; with NCI-H322M lung, 82%; in the test with HOP-62 NSCLC it was 83.6%; in the test on NCI-H460 lung it was 39.6%; in the test on HOP-92 NSCLC, 38.1%. For the same compound, the growth in the test on NCI-H522 lung was 56.9%; with A549/ATCC NSCLC it was 51.1%; in the test with 786-0 renal, 67.4%; in the test with COLO 205 colon it was 51.8%.

Take `Fc1ccc(Nc2ccc3c(OCCCN4CCOCC4)cccc3n2)cc1F`: the growth is 79% in the test on NCI-H23 lung; 64.6% in the test on NCI-H226 lung; 73.3% with NCI-H322M lung; 89.6% in the test with HOP-62 NSCLC; 55.7% with NCI-H460 lung; 63.9% with HOP-92 NSCLC. Further, the growth in the test with NCI-H522 lung was 83.8%; with A549/ATCC NSCLC, 75.4%; in the test with 786-0 renal it was 74%; in the test with COLO 205 colon, -7.44% (active).

As to `COc1ccc(-c2n[nH]nc2-c2cc3ccccc3s2)cc1O`, the growth is 27.9% in the test with NCI-H23 lung; 51.6% with NCI-H226 lung; 58.8% in the test with NCI-H322M lung; 24.1% in the test with HOP-62 NSCLC; 10.1% in the test with NCI-H460 lung; 49.9% in the test on HOP-92 NSCLC. Further, the growth in the test with NCI-H522 lung is -5.47% (active); with A549/ATCC NSCLC, 15%; with 786-0 renal it was 33.6%; with COLO 205 colon, 51.4%.

Regarding `COc1cc(-c2cc3ncccc3c3nc(N)c4cccnc4c23)cc(OC)c1OC`, the growth is 24.5% in the test with NCI-H23 lung; 38.7% in the test on NCI-H226 lung; 44.3% in the test on NCI-H322M lung; 27.3% in the test on HOP-62 NSCLC; 3.55% (active) in the test with NCI-H460 lung; 41.2% with HOP-92 NSCLC. In addition, the growth with NCI-H522 lung was 17.4%; with A549/ATCC NSCLC, 12.7%; in the test with 786-0 renal, 12.9%; with COLO 205 colon, -15.6% (active).

Regarding `O=S(=O)(NCCNc1cc(-c2cn(-c3ccccc3)nc2-c2cccc(O)c2)ccn1)c1ccccc1`, the growth in the test on NCI-H23 lung is 57.4%; in the test with NCI-H226 lung it was 67.1%; in the test on NCI-H322M lung it was 82%; in the test on HOP-62 NSCLC, 77.7%; with NCI-H460 lung, 49.1%; in the test on HOP-92 NSCLC it was 49.4%. In addition, the growth in the test with NCI-H522 lung was 42.3%; in the test on A549/ATCC NSCLC, 45.5%; in the test with 786-0 renal, 55.3%; in the test with COLO 205 colon, 18.3%.

These data come from PubChem BioAssay (NCI).
